Test results as given in the supplement of paper PMC8773631.
Structures can show the parent of a compound that is named as a salt. ± gives the uncertainty stated by the source.

Tested on: NCC-MFS5-C1
Assay: cell viability relative to DMSO control; higher = less growth inhibition
Details: 10 µM; treatment time: 3 days
Method: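 NCC-MFS5-C1 myxofibrosarcoma cells (1x10^4 per well, 384-well) were treated on day 2 with 10 µM of each drug. On day 5, viability was read by CCK-8 absorbance at 450 nm and normalised to the DMSO control (%), n = 2.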

Molecule `O=c1[nH]c(=O)n(C2CCCO2)cc1F` (stereo not given) has a cell viability of 88.2 ± 5.4%.
With `CC[C@@H]1/C=C(\C)C[C@H](C)C[C@H](OC)[C@H]2O[C@@](O)(C(=O)C(=O)N3CCCC[C@H]3C(=O)O[C@H](/C(C)=C/[C@@H]3CC[C@H](Cl)[C@H](OC)C3)[C@H](C)[C@@H](O)CC1=O)[C@H](C)C[C@@H]2OC` [Pimecrolimus] the cell viability was 41.3 ± 5.4%.
In the case of `O=C(O)C1(C(=O)O)CCC1.[NH2-].[NH2-].[Pt+2]` [Carboplatin], the cell viability is reported as 83.7 ± 2.2%.
With `CO[C@H]1C[C@@H]2CC[C@@H](C)[C@@](O)(O2)C(=O)C(=O)N2CCCC[C@H]2C(=O)O[C@H]([C@H](C)C[C@@H]2CC[C@@H](OC(=O)C(C)(CO)CO)[C@H](OC)C2)CC(=O)[C@H](C)/C=C(\C)[C@@H](O)[C@@H](OC)C(=O)[C@H](C)C[C@H](C)/C=C/C=C/C=C/1C` the cell viability was 52.2 ± 7.9%.
With `CO[C@H]1O[C@@H]2O[C@@]3(C)CC[C@H]4[C@H](C)CC[C@@H]([C@H]1C)[C@@]24OO3` [Artemether] the cell viability was 91.2 ± 4.8%.
`C[C@@]12C[C@@]3(O)O[C@@H](O1)[C@]1(COC(=O)c4ccccc4)[C@H]3C[C@@]12O[C@@H]1O[C@H](CO)[C@@H](O)[C@H](O)[C@H]1O` [Paeoniflorin] was tested, and the cell viability was 83.6 ± 1.2%.
With `COc1cc2c(cc1O)CC[C@@H]1[C@@H]2CC[C@]2(C)[C@@H](O)CC[C@@H]12` [2-Methoxyestradiol (2-MeOE2)] the cell viability was 57.5 ± 7.6%.
In the case of `COc1cccc2c1C(=O)c1c(O)c3c(c(O)c1C2=O)C[C@@](O)(C(=O)CO)C[C@@H]3O[C@H]1C[C@H](N)[C@@H](O)[C@H](C)O1` [Epirubicin HCl], the cell viability is reported as 45.5 ± 1%.
`CN(Cc1cnc2nc(N)nc(N)c2n1)c1ccc(C(=O)N[C@@H](CCC(=O)O)C(=O)O)cc1` [Methotrexate] gave a cell viability of 80.2 ± 3.6%.
`Nc1cccc2c1CN(C1CCC(=O)NC1=O)C2=O` (stereo not given) [Lenalidomide] was tested, and the cell viability was 105 ± 4.7%.
For `C[C@H](NC(=O)Cc1cc(F)cc(F)c1)C(=O)N[C@H](C(=O)OC(C)(C)C)c1ccccc1`, the cell viability was 108 ± 11%.
`FC(F)(F)c1ccc(/C=C/c2nc(COc3ccc(CCCCn4ccnn4)cc3)co2)cc1` [Mubritinib (TAK 165)] gave a cell viability of 96 ± 3.5%.
`COc1cc2c(Oc3ccc4[nH]c(C)cc4c3F)ncnc2cc1OCCCN1CCCC1` [Cediranib (AZD2171)] gave a cell viability of -0.717 ± 0.35%.
Molecule `CS(=O)(=O)CCNCc1ccc(-c2ccc3ncnc(Nc4ccc(OCc5cccc(F)c5)c(Cl)c4)c3c2)o1` has a cell viability of 77.3 ± 25%.
Molecule `CNNCc1ccc(C(=O)NC(C)C)cc1` [Procarbazine HCl] has a cell viability of 94.3 ± 7.5%.
`O=c1[nH]cc(F)c(=O)[nH]1` [Fluorouracil (5-Fluoracil, 5-FU)] was tested, and the cell viability was 78.9 ± 19%.
In the case of `Cc1ccc(F)c(NC(=O)Nc2ccc(-c3cccc4[nH]nc(N)c34)cc2)c1` [Linifanib (ABT-869)], the cell viability is reported as 46.3 ± 12%.
For `COc1cc2ncnc(Nc3ccc(F)c(Cl)c3)c2cc1NC(=O)/C=C/CN1CCCCC1`, the cell viability was 82.9 ± 3.8%.
`CN(CCOc1ccc(CC2SC(=O)NC2=O)cc1)c1ccccn1` (stereo not given) [Rosiglitazone] was tested, and the cell viability was 88.53 ± 0.85%.
Molecule `O=S(=O)(O)CCS` [Mesna] has a cell viability of 76.99 ± 0.32%.
With `COc1cc2nccc(Oc3ccc(NC(=O)C4(C(=O)Nc5ccc(F)cc5)CC4)cc3)c2cc1OC` [Cabozantinib malate (XL184)] the cell viability was 67.2 ± 21%.
`O=C(O)C1=CO[C@@H](O[C@@H]2O[C@H](CO)[C@@H](O)[C@H](O)[C@H]2O)[C@@H]2C(CO)=CC[C@H]12` [Geniposidic acid] gave a cell viability of 85.8 ± 4.8%.
Work on `N#Cc1ccc(C(c2ccc(C#N)cc2)n2cncn2)cc1` [Letrozole] yielded a cell viability of 92.3 ± 6.4%.
`Nc1nc(Cl)nc2c1ncn2[C@H]1C[C@H](O)[C@@H](CO)O1` [Cladribine] was tested, and the cell viability was 80 ± 9.5%.
`COc1cc2/c(=N/c3ccc(Br)cc3F)nc[nH]c2cc1OCC1CCN(C)CC1` [Vandetanib (ZD6474)] was tested, and the cell viability was 52.5 ± 2.8%.
With `S=c1[nH]cnc2nc[nH]c12` [Mercaptopurine (6-MP)] the cell viability was 93.5 ± 3%.
In the case of `CC[C@H]1OC(=O)[C@H](C)[C@@H](O[C@H]2C[C@@](C)(OC)[C@@H](O)[C@H](C)O2)[C@H](C)[C@@H](O[C@@H]2O[C@H](C)C[C@H](N(C)C)[C@H]2O)[C@](C)(O)C[C@@H](C)CN(C)[C@H](C)[C@@H](O)[C@]1(C)O` [Azithromycin], the cell viability is reported as 69.4 ± 0.75%.
In the case of `COc1cc(Nc2c(C#N)cnc3cc(OCCCN4CCN(C)CC4)c(OC)cc23)c(Cl)cc1Cl` [Bosutinib (SKI-606)], the cell viability is reported as 22.1 ± 0.85%.
`S=C(NCc1ccc2c(c1)OCO2)N1CCN(c2ncnc3c2oc2ccccc23)CC1` [Amuvatinib (MP-470)] showed a cell viability of 86.1 ± 9%.
In the case of `Nc1nc(Cl)nc2c1ncn2[C@@H]1O[C@H](CO)[C@@H](O)[C@@H]1F` [Clofarabine], the cell viability is reported as 98.8 ± 21%.
Molecule `CCC(C)n1ncn(-c2ccc(N3CCN(c4ccc(OCC5COC(Cn6cncn6)(c6ccc(Cl)cc6Cl)O5)cc4)CC3)cc2)c1=O` (stereo not given) [Itraconazole] has a cell viability of 77.7 ± 15%.
`CNC(=O)c1cc(Oc2ccc(NC(=O)Nc3ccc(Cl)c(C(F)(F)F)c3)cc2)ccn1` [Sorafenib Tosylate] gave a cell viability of 45.3 ± 1.9%.
`Nc1nnc(-c2cccc(Cl)c2Cl)c(N)n1` [Lamotrigine] was tested, and the cell viability was 90 ± 4.7%.
`Cc1nc(Nc2ncc(C(=O)Nc3c(C)cccc3Cl)s2)cc(N2CCN(CCO)CC2)n1` [Dasatinib Monohydrate] was tested, and the cell viability was 60.9 ± 3.2%.
For `Nc1ncn([C@H]2C[C@H](O)[C@@H](CO)O2)c(=O)n1` [Decitabine], the cell viability was 134 ± 7.4%.
